Source: PubChem BioAssay
In the library only some 2.8% were active in any assay of this set; here they are far more common.
SENP8 block-1: blocks the human protease SENP8; Q96LD8; purified SENP8, Z-RLRGG-aminoluciferin cleavage, luminescence; inhibition, % at 10 µM; 1.2% of 330,000 active; AID 2540; in the data active = inhibition above about 50%
Target sequence (Q96LD8 whole entry, looked up): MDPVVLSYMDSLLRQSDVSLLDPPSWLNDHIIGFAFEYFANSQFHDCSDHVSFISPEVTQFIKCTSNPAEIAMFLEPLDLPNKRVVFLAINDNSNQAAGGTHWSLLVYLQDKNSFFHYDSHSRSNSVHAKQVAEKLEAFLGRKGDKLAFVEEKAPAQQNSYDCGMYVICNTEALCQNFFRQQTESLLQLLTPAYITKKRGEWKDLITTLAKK
SENP7 inh: blocks the human protease SENP7; 1.5% of 330,000 active; inhibition, % at 5 µM; recombinant SENP7, Z-RLRGG-aminoluciferin luminescence, 40 min;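 active = inhibition above about 50% at the single test dose, limit read from the data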;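 note: plate controls were DMSO with enzyme for no effect and no enzyme buffer wells for full effect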
HSP90 inh: inhibitors of HSP90 luciferase refolding in rabbit reticulocyte lysate; luciferase refolding luminescence, 3 h; inhibition, % at 5.6 µM; 0.91% of 290,000 active;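 active = inhibition above the screen-wide mean plus 3 SD, computed separately per campaign, cut at about 16% in these data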;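 note: 0% = DMSO wells and 100% = 60 µM geldanamycin wells; inhibitors lower the luminescence because luciferase stays unfolded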
SENP8 block-2: inhibitors of human SENP8 protease; recombinant SENP8, Nedd8 substrate fluorescence; inhibition, % at 20 µM; 0.64% of 360,000 active; AID 602440; in the data active = inhibition mostly above about 40%, no sharp cut-off; inactive = mostly below about 27%
SENP6 block: blocks the human protease SENP6. Recombinant SENP6 catalytic domain, aminoluciferin luminescence. inhibition, % at 10 µM. 1.8% of 330,000 active;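 active = inhibition above about 50% at the single tested dose, limit read from the data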;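 note: plate controls were DMSO wells with enzyme for no effect and DMSO wells lacking enzyme for full effect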
HSP90 inh confirm: confirmation of HSP90 inhibitors | shares compounds with HSP90 inh | rabbit reticulocyte lysate, luciferase refolding luminescence, 3 h | inhibition, % at 5.9 µM | 64% of 2,300 active; in the data active = inhibition above about 18%;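 note: 0% = vehicle wells and 100% = reference inhibitor wells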
luciferase ctr: counter-screen for HSP90 inhibitors: inhibitors of firefly luciferase | shares compounds with HSP90 inh | purified native firefly luciferase, luminescence | inhibition, % at 5.9 µM | 48% of 2,300 active | AID 1847;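 active = inhibition above the mean inhibition of all tested sample wells plus 3 SD, cut at about 10% in these data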;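 note: 0% = DMSO with luciferase and 100% = wells lacking luciferase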
SENP8 conf: confirmation of human SENP8 protease inhibitors | inhibition, % at 12.5 µM | Recombinant SENP8, Z-RLRGG-aminoluciferin luminescence, 60 min | AID 488912 | 40% of 6,200 active | shares compounds with SENP7 inh;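 active = mean inhibition across replicates above about 50%, limit read from the data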
SENP6 conf: confirmation of human SENP6 protease inhibitors; shares compounds with SENP7 inh; recombinant SENP6, Z-RLRGG-aminoluciferin luminescence; inhibition, % at 12.5 µM; 58% of 6,200 active; AID 488915
SENP7 confirm: human SENP7 inhibition, confirmed; 69% of 6,200 active; shares compounds with SENP7 inh; recombinant SENP7, Z-RLRGG-aminoluciferin luminescence, 40 min; inhibition, % at 12.5 µM
Casp3 select: inhibits human caspase-3 in SENP selectivity test; 60% of 6,200 active; inhibition, % at 12.5 µM; shares compounds with SENP7 inh; AID 488918; purified caspase-3, Z-DEVD-aminoluciferin luminescence, 60 min;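 active = mean inhibition above about 50%, limit read from the data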;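 note: plate controls were enzyme with DMSO for no effect and wells without caspase-3 for full effect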
Target sequence (P42574 28-227 limits assumed): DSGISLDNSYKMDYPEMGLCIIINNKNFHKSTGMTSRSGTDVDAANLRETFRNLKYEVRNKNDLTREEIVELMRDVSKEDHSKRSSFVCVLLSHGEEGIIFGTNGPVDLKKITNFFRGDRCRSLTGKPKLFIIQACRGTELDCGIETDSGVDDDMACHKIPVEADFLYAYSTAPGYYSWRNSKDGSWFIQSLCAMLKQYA
SENP luc ctr: counter-screen for SENP inhibitors: luminescence interference | shares compounds with SENP7 inh | Pre-incubated SENP8/Z-RLRGG-aminoluciferin, luciferase luminescence interference | inhibition, % at 12.5 µM | 39% of 6,200 active;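 active = mean inhibition above about 50% when retested at one dose, limit read from the data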;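 note: plate controls were DMSO wells with completed reaction for no effect and substrate without enzyme for full effect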
* = called active by the depositor; x = no result shown.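 Rule for the calls, unless noted: active = mean inhibition above about 50% in the one-dose retest (limit read from the data); inactive = the rest.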

SMILES	SENP8 block-1	SENP7 inh	HSP90 inh	SENP8 block-2	SENP6 block	HSP90 inh confirm	luciferase ctr	SENP8 conf	SENP6 conf	SENP7 confirm	Casp3 select	SENP luc ctr
Cc1ccc2c(c1)Cc1nc3ccccc3nc1-2	96.4*	99.8*	26.8*	-299.7	98.0*	70.9*	62.6*	-4.8	98.9*	103.2*	97.6*	68.2*
CN(C)c1ccc(-c2nc3cc(N)ccc3o2)cc1	91.1*	95.0*	29.5*	-448.7	92.8*	55.0*	51.5*	85.2*	94.2*	99.8*	91.4*	78.7*
Clc1ncccc1-c1nnn(-c2ccccc2Br)n1	1.0	-8.6	7.6	5.8	8.7	x	x	x	x	x	x	x
Cc1ccc(C(=O)/C=C/Nc2ccccn2)cc1	93.4*	97.3*	66.3*	-219.5	95.1*	95.7*	91.0*	94.1*	97.6*	101.8*	96.5*	62.4*
Cc1ccc(NC(=O)N2CCc3ccccc3C2)cc1C	-4.0	-3.9	-3.8	4.1	-11.0	x	x	x	x	x	x	x
O=C(NC(=O)c1ccccc1)Nc1ccc(-c2cnco2)cc1	-11.0	39.2	-1.4	23.6	-2.2	x	x	x	x	x	x	x
CCOCCNC(=O)c1ccc2c3c(cccc13)CC2	-2.3	2.8	3.7	-365.1	-0.2	x	x	x	x	x	x	x
CCCCCCCC(=O)N/N=C/c1ccc([N+](=O)[O-])o1	3.6	-1.3	7.3	30.6	36.0	x	x	x	x	x	x	x
CC(=O)Oc1ccc(C(=O)Nc2ccc3c(c2)OCCO3)cc1	2.3	47.4	8.1	19.1	49.8	x	x	x	x	x	x	x
CCN(CC(=O)Nc1cc(Cl)ccc1C)C(=O)C1COc2ccccc2O1 (stereo unspecified)	5.6	-4.0	x	11.2	8.6	x	x	x	x	x	x	x
CCOC(=O)[C@]12CCC=C1N(Cc1ccccc1)C(=O)[C@H](CC(=O)NCCC(C)C)C2	x	x	x	15.2	x	x	x	x	x	x	x	x
Cc1onc(-c2ccccc2)c1C(=O)N/N=C/c1ccc([N+](=O)[O-])s1	3.4	0.8	-0.2	30.0	18.2	x	x	x	x	x	x	x
CCOC(=O)c1c(NC(=O)C(=O)N/N=C/c2ccccc2O)sc2c1CCCCC2	3.7	3.5	-1.4	-66.7	2.6	x	x	x	x	x	x	x
O=C(Nc1nc2ccccc2[nH]1)c1ccc(F)cc1	78.7*	92.6*	34.8*	1.6	94.4*	57.4*	43.6*	77.9*	83.6*	98.5*	93.8*	51.6*
CN(c1ccc(O)cc1)c1nc(-c2cccs2)cs1	2.6	-6.8	0.5	24.9	-27.2	x	x	x	x	x	x	x
CC1CCC/C(=N/Nc2nc3ccccc3s2)C1 (stereo unspecified)	55.5*	54.2*	46.8*	-166.8	42.8	25.0*	12.4*	1.6	68.1*	87.9*	48.6	52.3*
CC(C)Cc1cc(C(=O)Nc2cccc(O)c2)no1	85.6*	91.5*	38.5*	2.0	92.8*	71.1*	64.6*	90.6*	90.6*	99.0*	91.8*	74.6*
COc1ccc(C(=O)NN=C2CCCC2)c(OC)c1	-9.9	18.4	-2.6	13.1	-7.0	x	x	x	x	x	x	x
CCOc1ccc2nc(NC(=O)c3ccco3)sc2c1	92.1*	96.8*	39.3*	-238.5	97.1*	51.0*	45.2*	92.6*	97.9*	102.3*	95.9*	83.4*
O=C(/C=C/c1ccco1)N1CCc2ccccc21	91.2*	90.8*	23.6*	13.3	93.4*	41.2*	24.8*	-1.2	96.0*	101.8*	96.7*	94.2*
